Several values for one entry are separate records, joined by “and”; a condition that tells them apart may be missing. Identical values can stand only once. Inconclusive results are not listed. The source holds several records for some structures; these can differ, active in one and inactive in another. Activity calls are given as the source filed them. Calls come from the whole dose curve; as a rule, active = well fitted curve in the direction sought with a large enough effect in the repeat runs; inconclusive = weak or mixed curves; inactive = no such curve, though single readings can be large; an effect the other way counts as inactive or inconclusive.

Experiment [1] can be described thus: A CellTox Green Cytotoxicity Assay to monitor cytotoxicity in HEK293 cells - 40 hour (AID 1224871). Note: nearly all actives have a fitted effect of over 45% in size. Note: potency is the fitted concentration of half-maximal effect. An outline of the steps:
(§1)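 Tox21 screen in HEK293: membrane-impermeant cyanine dye fluoresces on binding dead-cell DNA; compound pinned 5 h post-seeding, plates held at 37 C, signal read repeatedly through 40 h.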

A short description of experiment [2]: qHTS RealTime-Glo MT Cell Viability Assay in HEK293 cells - 16 hour (AID 1224872). Note: nearly all actives have a fitted effect of over 50% in size. Note: potency is the fitted concentration of half-maximal effect. An outline of the steps:
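Reads taken at 0, 8, 16, 24, 32 and 40 h from the same wells. HEK293 cells (600/well) carried RealTime-Glo reagents from seeding, with compound added after a 5 h settle at 37 C.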
(In qHTS, concentration-response curves come from the screen itself.)

Experiment [3] in a line: qHTS RealTime-Glo MT Cell Viability Assay in HepG2 cells - 8 hour (AID 1224873). Note: nearly all actives have a fitted effect of over 55% in size. Note: potency is the fitted concentration of half-maximal effect. An outline of the steps: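 HepG2 cells (600/well) mixed with RealTime-Glo MT reagent, settled 5 h at 37 C/5% CO2 before compound addition. Nonlytic NanoLuc luminescence from viable-cell prosubstrate reduction read repeatedly during 40 h treatment at 37 C.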
Experiment [4] is described as follows: qHTS RealTime-Glo MT Cell Viability Assay in HEK293 cells - 40 hour (AID 1224874). Note: nearly all actives have a fitted effect of over 50% in size. Note: potency is the fitted concentration of half-maximal effect. Conditions: RealTime-Glo luminescence; max response: stronger effect = lower value. An outline of the steps:
(§2)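 HEK293 + NanoLuc + prosubstrate, 600 cells/well; 5 h, 37 C/5% CO2; compound 23 nL in DMSO by pintool; 37 C; luminescence read at 0, 8, 16, 24, 32 and 40 h time points.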

A short description of experiment [5]: A CellTox Green Cytotoxicity Assay to monitor cytotoxicity in HEK293 cells - 24 hour (AID 1224875). Note: nearly all actives have a fitted effect of over 45% in size. Note: potency is the fitted concentration of half-maximal effect. The procedure, abridged:
as §1

A short description of experiment [6]: A CellTox Green Cytotoxicity Assay to monitor cytotoxicity in HepG2 cells - 16 hour (AID 1224876). Note: nearly all actives have a fitted effect of over 45% in size. Note: potency is the fitted concentration of half-maximal effect. An outline of the steps:
(§3)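 Measurements at 0, 8, 16, 24, 32 and 40 h of treatment captured CellTox Green fluorescence in HepG2 cells that had been co-plated with reagent and preincubated 5 h at 37 C/5% CO2.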

The nature of experiment [7]: qHTS RealTime-Glo MT Cell Viability Assay in HepG2 cells - 32 hour (AID 1224877). Note: nearly all actives have a fitted effect of over 55% in size. Note: potency is the fitted concentration of half-maximal effect. An outline of the steps:
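HepG2 suspension premixed with RealTime-Glo reagents is plated at 600 cells per well and left 5 h at 37 C/5% CO2. Compounds in DMSO then go in, and bioluminescence reflecting viable cell number is recorded over 40 h.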

Experiment [8] in a line: A CellTox Green Cytotoxicity Assay to monitor cytotoxicity in HepG2 cells - 24 hour (AID 1224878). Note: nearly all actives have a fitted effect of over 45% in size. Note: potency is the fitted concentration of half-maximal effect. An outline of the steps:
as §3

Experiment [9] can be described thus: A CellTox Green Cytotoxicity Assay to monitor cytotoxicity in HepG2 cells - 40 hour (AID 1224879). Note: nearly all actives have a fitted effect of over 40% in size. Note: potency is the fitted concentration of half-maximal effect. An outline of the steps: as §3
A short description of experiment [10]: qHTS RealTime-Glo MT Cell Viability Assay in HEK293 cells - 0 hour (AID 1224880). The procedure, abridged: as §2
% is set by controls: 0 for no effect and ±100 for the full control effect.

As for `CCC1(c2ccc(N)cc2)CCC(=O)NC1=O` (centres undefined), the Potency result in experiment [1], in experiment [2], in [3], in experiment [5], in experiment [6] and in experiment [7] was “inactive” throughout. In addition, the Potency result in experiment [8], in experiment [9] and in experiment [10] was “inactive” each time. In addition, in experiment [4], the max response is 6.38% (inactive).

As to `c1ccc2c(c1)Nc1ccccc1S2`, the Potency result in [1], in experiment [3], in experiment [5], in [6], in experiment [7] and in experiment [8] was “inactive” each time. Besides, in experiment [9], the Potency result is “inactive”. The Potency in experiment [2] is 6.92 µM (active) and 12 µM (active); in experiment [4] it was 14.3 µM (active) and 13.4 µM (active).

Regarding `Clc1ccc(C(Cl)(Cl)Cl)cc1`, the Potency entry in experiment [1], in experiment [2], in experiment [3], in experiment [5], in experiment [6] and in experiment [7] was “inactive” throughout. The Potency result in [8], in experiment [9] and in experiment [10] was “inactive” in each case. Besides, the max response in experiment [4] is -12.2% (inactive) and -12.9% (inactive).

Take `CN(C)P(=O)(N(C)C)N(C)C`: the Potency entry in experiment [1], in [2], in experiment [3], in [5], in experiment [6] and in experiment [7] was “inactive” each time. In addition, the Potency result in experiment [8], in experiment [9] and in [10] was “inactive” in each case. Moreover, the max response in [4] was 3.42% (inactive) and 6.93% (inactive).

On to `CC1(C)C(C(=O)OC(C#N)c2cccc(Oc3ccccc3)c2)C1(C)C` (centres undefined), for which the Potency result in experiment [1], in [2], in experiment [3], in [6], in experiment [7] and in [8] was “inactive” in each case. Further, the Potency entry in [9] and in experiment [10] was “inactive” each time. The Potency in experiment [4] was 22 µM (active). For the same compound, in experiment [4], the max response was -25.9% (inactive).

With `CC(C)=CC1C(C(=O)OCN2C(=O)C3=C(CCCC3)C2=O)C1(C)C` (centres undefined), the Potency entry in [1], in [2], in experiment [3], in experiment [5], in experiment [6] and in experiment [7] was “inactive” each time. Further, the Potency result in [8], in [9] and in experiment [10] was “inactive” each time. For the same compound, the max response in experiment [4] is 2.99% (inactive).

As to `CCC[CH2][Sn]([Cl])([CH2]CCC)[CH2]CCC`, the Potency in experiment [1] is 491 nM (active) and 549 nM (active); in [2], 390 nM (active) and 692 nM (active); in experiment [3], 3.47 µM (active) and 1.38 µM (active); in experiment [4], 310 nM (active) and 436 nM (active); in experiment [5] it was 979 nM (active) and 2.45 µM (active); in experiment [6], 1.74 µM (active) and 1.23 µM (active). Moreover, the Potency in experiment [7] was 1.23 µM (active) and 436 nM (active); in [8] it was 1.38 µM (active) and 2.19 µM (active); in experiment [9], 1.38 µM (active) and 692 nM (active). Besides, the Potency result in experiment [10] was “inactive”.

As to `CC(C)CON=O`, the Potency entry in experiment [1], in [2], in experiment [3], in experiment [5], in experiment [6] and in experiment [7] was “inactive” throughout. Moreover, the Potency entry in [8] and in experiment [9] was “inactive” throughout. Moreover, in experiment [4], the max response is 8.89% (inactive) and 0.247% (inactive).

On to `COc1ccc(CO)cc1`, for which the Potency entry in experiment [1], in [2], in [3], in experiment [5], in [6] and in [7] was “inactive” in each case. Moreover, the Potency result in [8], in experiment [9] and in [10] was “inactive” throughout. Further, in experiment [4], the max response is 11.4% (inactive) and -15.8% (inactive).

For `CCCCCCCC[N+](C)(CCCCCCCC)CCCCCCCC`, the Potency in experiment [1] is 24.5 µM (active) and 27.6 µM (active) and 12.3 µM (active); in [2] it was 2.75 µM (active) and 1.1 µM (active) and 6.16 µM (active); in experiment [3] it was 17.3 µM (active) and 30.9 µM (active) and 17.4 µM (active); in [4], 173 nM (active) and 138 nM (active) and 1.1 µM (active); in experiment [5], 21.8 µM (active) and 21.9 µM (active) and 9.77 µM (active); in experiment [6] it was 15.5 µM (active) and 21.9 µM (active) and 17.4 µM (active). The Potency is 9.75 µM (active) and 19.5 µM (active) and 8.71 µM (active) in experiment [7]; 9.75 µM (active) and 19.5 µM (active) and 15.5 µM (active) in experiment [8]; 13.8 µM (active) and 19.5 µM (active) in experiment [9].

Take `S=c1[nH]c2ccccc2[nH]1`: the Potency result in experiment [1], in experiment [2], in experiment [3], in experiment [5], in [7] and in experiment [10] was “inactive” in each case. Also, the max response in experiment [4] was 4.47% (inactive) and 4.64% (inactive). The Potency result was “inactive and 21.9 µM (active)” in [6]; “inactive and 21.9 µM (active)” in [8]; “inactive and 21.9 µM (active)” in experiment [9].

On to `Clc1cccc(Cl)c1`, for which the Potency result in experiment [1], in experiment [2], in [3], in experiment [5], in experiment [6] and in [7] was “inactive” in each case. The Potency entry in experiment [8], in experiment [9] and in experiment [10] was “inactive” each time. In addition, the max response in [4] was 0.4% (inactive) and 0.365% (inactive).

For the compound `CC1(C)Cc2cccc(O)c2O1`, the Potency result in [1], in experiment [2], in experiment [3], in [5], in experiment [6] and in experiment [7] was “inactive” in each case. For the same compound, the Potency result in experiment [8], in [9] and in experiment [10] was “inactive” in each case. Also, in experiment [4], the max response was 1.32% (inactive) and -0.986% (inactive).

On to `O=P(OCCCl)(OCCCl)OCCCl`, for which the Potency result in experiment [1], in experiment [2], in experiment [3], in [5], in experiment [6] and in experiment [7] was “inactive” throughout. For the same compound, the Potency entry in [8] and in experiment [9] was “inactive” throughout. The max response in [4] is -9.18% (inactive) and -11.6% (inactive).

Consider `NN=C(N)N`, for which the Potency entry in experiment [1], in experiment [2], in experiment [3], in [5], in [6] and in experiment [7] was “inactive” each time. Besides, the Potency result in [8], in [9] and in [10] was “inactive” each time. For the same compound, the max response in experiment [4] was -2.73% (inactive) and -1.15% (inactive).

For the compound `Cc1cc(Cl)ccc1N=CN(C)C`, the Potency entry in experiment [1], in [2], in experiment [3], in [5], in experiment [6] and in experiment [7] was “inactive” in each case. Moreover, the Potency result in experiment [8] and in experiment [9] was “inactive” in each case. Further, the max response in [4] is 2.7% (inactive) and 1.16% (inactive).

As for `CN(C)c1ccccc1`, the Potency result in experiment [1], in experiment [2], in experiment [3], in experiment [5], in [6] and in [7] was “inactive” each time. In addition, the Potency entry in experiment [8] and in experiment [9] was “inactive” throughout. Moreover, the max response in experiment [4] is 0.0564% (inactive) and 11.3% (inactive).

The values are drawn from PubChem BioAssay (Tox21).
